Compound activity as filed in PubChem BioAssay.
In the library only some 6% were active in any assay of this set; here they are far more common.
D1 antag – blocks dopamine activation of the human D1 receptor. HEK293 TREx D1 cells, calcium flux, dopamine EC80; stronger effect = lower value. activity change, negative = inhibition, % at 10 µM. actives 3.2% (n = 360,000). AID 504652; in the data active means activity change below about -30%; further: on the % scale 0 is the no-effect control and ±100 the full control effect
Target sequence (P21728 whole entry, looked up): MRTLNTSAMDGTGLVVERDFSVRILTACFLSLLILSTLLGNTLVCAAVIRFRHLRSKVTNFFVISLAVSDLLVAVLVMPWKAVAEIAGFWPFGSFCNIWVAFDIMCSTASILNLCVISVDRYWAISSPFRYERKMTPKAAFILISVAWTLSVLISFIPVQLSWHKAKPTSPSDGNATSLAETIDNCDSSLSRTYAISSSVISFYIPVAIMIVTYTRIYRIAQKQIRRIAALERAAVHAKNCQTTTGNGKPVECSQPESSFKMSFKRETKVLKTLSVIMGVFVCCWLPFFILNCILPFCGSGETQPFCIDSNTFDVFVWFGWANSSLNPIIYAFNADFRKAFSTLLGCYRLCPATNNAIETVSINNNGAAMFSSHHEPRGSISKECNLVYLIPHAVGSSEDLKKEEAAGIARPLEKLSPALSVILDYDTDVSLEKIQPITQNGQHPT
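Tetracycline-induced HEK293 T-REx cells with force-coupled D1 receptor were loaded with a no-wash calcium dye. Compound was added after a 10 s baseline and read kinetically for 180 s; EC80 dopamine was then added and calcium flux followed another 180 s.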
D1 PAM – enhances dopamine response at the human D1 receptor. P21728. HEK293 TREx D1 cells, calcium flux, dopamine EC20 potentiation. potentiation, % at 10 µM. actives 0.036% (n = 360,000); in the data active means potentiation above about 30%; further: 0% is about no effect
D1 ag – agonists of human D1 dopamine receptor | P21728 | HEK293 T-REx D1 cells, calcium flux, agonist mode | activation, % at 2 µM | actives 1% (n = 360,000); in the data active means activation above about 30%; further: 0% is about no effect
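Agonism was scored from calcium flux recorded over 180 s (1 read/s) after pintool compound addition, following a 10-cycle baseline. Cells were inducible force-coupled HEK293 TREx D1, plated overnight at 30 C and loaded with no-wash calcium dye.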
D3 ag – D3 dopamine receptor (human) agonism | D3R DiscoveRx beta-arrestin cells, luminescence, 90 min | actives 0.58% (n = 410,000) | max activation, % | P35462 | AID 652048; in the data active means max activation above about 30%; further: 0% is about no effect
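Agonist-mode cell screen: cells plated at 1500/well and incubated overnight at 37 °C, then exposed to library compounds for 90 min at 37 °C. Detection reagent was added for 30–60 min at room temperature, and luminescence was read.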
D3 antag – blocks the human D3 dopamine receptor; P35462; D3R cells, DiscoveRx beta-arrestin luminescence, antagonist mode; stronger effect = lower value; max response, negative = inhibition, %; actives 2.5% (n = 360,000); in the data active means max response below about -50%; inconclusive means no clear call, values can overlap the other calls; further: on the % scale 0 is the no-effect control and ±100 the full control effect
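Cells plated overnight at 1500 cells/well, then exposed to library compounds with dopamine controls for 90 minutes at 37 degrees C. DiscoveRx reagent added for 30–60 minutes at room temperature; luminescence read, quantitative HTS format.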
* marks the source's active call; other numbers are inactive results; ? = inconclusive; / = no result shown; ! = a repeat was not active.

SMILES	D1 antag	D1 PAM	D1 ag	D3 ag	D3 antag
CCC(=O)c1ccc(OCC(O)CN2CCc3ccccc3C2)cc1 (stereo unspecified)	-8	-7	1	1	-75*
CCc1ccc(NC(=O)C2CCN(S(=O)(=O)c3ccc4c(c3)CC(C)N4C(C)=O)CC2)cc1 (stereo unspecified)	-31*	-5	3	7	37
CC(OC(=O)c1cc(Br)ccc1O)C(=O)NC1(C#N)CCCCC1 (stereo unspecified)	-13	-7	36*	-6	1
CCCC(=O)N(C1CC(C)C(C#N)(C#N)C1(C#N)C#N)N(C)C (stereo unspecified)	-36*	-15	6	-8	-62*
COc1ccc(NC(=O)Nc2c(C)n(C)n(-c3ccccc3)c2=O)cc1	-7	-4	-2	-1	?
COc1cccc(CN(C)C(=O)c2ccc(COc3ccc(Cl)cc3)cc2)c1OC	-19	/	54*	12	-1
COC(=O)CCS(=O)(=O)c1nc(-c2ccccc2)cc(C(F)(F)F)n1	43	-10	-2	-61	-78*
O=[N+]([O-])c1ccc(CNc2ccc(Cl)cc2)s1	-37*	-9	5	6	-8
O=C(COC(=O)C1C2CC3OC(=O)C1C3C2)Nc1ccc(Br)cc1 (stereo unspecified)	7	/	33*	-9	21
COc1ccc2ccc(OC)c(/C=N/NC(=O)c3cc4ccccc4o3)c2c1	/	/	/	-8	-87*
COc1cc2c(cc1OC)C1CC(=O)C(CC(C)C)CN1CC2 (stereo unspecified)	5	-1	1	-36	5
CC(=O)N(c1ccc2oc(=O)sc2c1)S(=O)(=O)c1cccs1	9	-3	1	6	-51*
CCOC(=O)C(CCSC)Nc1nc(Cl)nc(Nc2ccc(Cl)cc2)n1 (stereo unspecified)	/	/	/	-13	-58*
CCc1nc(SCC(=O)N2CCN(c3ccccc3)CC2)c2oc3ccccc3c2n1	1	-7	3	48*	13
COc1cc(NC(=O)C/C(C)=N/NC(=O)c2ccccn2)c(OC)cc1Cl	3	20	1	-27	0
CCOCCCNC(=O)C(NC(=O)C1CCC(C)CC1)C(C)C (stereo unspecified)	6	0	0	1	/
Cc1ccc(C(=O)O)cc1N1CCCC1=O	-8	-1	0	-5	-51*
COc1cc(CNC2CCCC2)cc(OC)c1	6	4	4	-4	11
CC(NC(=O)[C@H](NC(=O)[C@@H]1Cc2ccccc2CN1)c1ccccc1)c1ccccc1 (stereo partly specified)	-5	1	9	14	-20
COc1ccc(Br)cc1CC1C(=O)Nc2ccccc21 (stereo unspecified)	-11	3	14	10	/
Cc1ccc(N=Nc2[nH]c3ccccc3c2O)cc1	-5	2	52*	-8	2
O=C(NC(c1ccc(Cl)cc1)c1cnccn1)C1CCN(Cc2ccc(Oc3ccccc3)cc2)CC1 (stereo unspecified)	/	/	/	-12	?
COC(=O)C[C@@H]1C=C[C@H](NC(=O)Nc2ccc(F)cc2)[C@@H](CO)O1	/	/	/	0	9
O=C(CCN1C(=O)/C(=C/c2cccs2)SC1=S)Nc1ccccn1	-13	-8	45*	-7	40
O=C1/C(=C/c2cccc([N+](=O)[O-])c2)Oc2cc(O)ccc21	-30	-1	20	-1	1
SMILES	D1 antag	D1 PAM	D1 ag	D3 ag	D3 antag
CCOc1cccc(OCCCNCCCOC)c1	12	-3	1	-5	-59*
CCN(C(=O)COC(=O)CNS(=O)(=O)c1ccc(SC)c([N+](=O)[O-])c1)C1CCCCC1	-5	8	4	-2	6
Fc1cccc(Nc2c3c(nc4ccccc24)CCC3)c1	-53*	-12	6	11	-8
O=C(c1ccccc1)N1CCc2cc(CNS(=O)(=O)c3ccc(Cl)s3)ccc21	3	0	2	9	/
CN1C[C@H](C(=O)N[C@]2(C)O[C@@]3(O)[C@@H]4CCCN4C(=O)[C@H](Cc4ccccc4)N3C2=O)CC2c3cccc4[nH]cc(c34)C[C@H]21 (stereo partly specified)	-62*	-7	1	-39	-65*
COc1ccc(-c2csc3ncnc(Nc4ccccc4)c23)cc1	-12	0	5	0	/
Cc1ccc(NC(=O)c2cc(S(=O)(=O)N(C)C3CCCCC3)ccc2F)cc1C	11	-2	0	5	/
C/C(=N\NC(=O)c1c(Cl)c(C)nn1C)c1cccc(NC(=O)COc2ccccc2)c1	-30	-13	-1	-4	4
CC(C)c1nc2c(s1)CCc1onc(-c3ccc(Cl)cc3)c1-2	-9	-2	2	32*	41
CCOC(=O)NNC(=O)C1CCC(C)CC1 (stereo unspecified)	-2	-5	1	3	13
COc1ccc(C(=O)Nc2cnc3ccccn3c2=O)cc1	-77*!	0	2	4	16
Fc1ccc(-c2csc3ncnc(N4CCc5ccccc5C4)c23)cc1	19	7	5	46*	43
COc1ccc(-c2cc3ccc(O)c(CN4CCCCC4C)c3oc2=O)cc1OC (stereo unspecified)	-4	-2	12	-18	/
Oc1ccccc1N1CCN(c2ncnc3scc(-c4ccc(F)cc4)c23)CC1	2	-5	0	7	37
COc1ccccc1N(C)S(=O)(=O)c1ccc(C(=O)N(C)Cc2ccc(OC(F)F)cc2)cc1	-41*	0	19	-5	14
COc1ccc(CNC(=O)c2ccc3c(c2)N(Cc2ccccc2C)C(=O)c2ccccc2S3=O)cc1 (stereo unspecified)	-8	0	3	-2	/
O=C(c1ccoc1)N1CCN(c2cc(-c3cccc(F)c3)nc3cc(-c4cccc(Cl)c4)nn23)CC1	/	/	/	-1	-2
COc1nc(-c2ccccc2)ccc1-c1noc(-c2ccco2)n1	-4	-21	7	-1	24
COc1ccc([C@H]2CC(=O)C=C(c3cc(C)ccc3F)C2)cc1	-7	6	7	-5	-23
Cc1ccc(S(=O)(=O)N2CCC(C(N)=O)CC2)cc1[N+](=O)[O-]	-39*	-1	-3	1	-7
CCc1nnc(NC(=O)CSc2nc3c([nH]c4ccccc43)c(=O)n2-c2ccc(OC)cc2)s1	8	-6	3	1	/
CC1CCCCN1CCNC(=O)Cn1nc(-c2ccccc2)ccc1=O (stereo unspecified)	-8	-7	0	-11	-98*
CN(CCC#N)C(=O)COC(=O)c1nn(-c2ccccc2)c(=O)c2ccccc12	1	0	1	-7	-58*
COc1ccc(-c2nnc3ccc(SC)nn23)cc1	-4	2	-1	14	-86*
